A short description of experiment [1]: qHTS assay to identify small molecule agonists of the peroxisome proliferator-activated receptor delta (PPARd) signaling pathway - cell viability counter screen (AID 743211). Note: nearly all actives have a fitted effect of over 55% in size. An outline of the steps:
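Tox21 library compounds, delivered in DMSO, were incubated 17 h with PPARd-bla HEK293H cells; cytotoxicity was taken from CellTiter-Glo luminescence read 30 min after reagent addition.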
(qHTS replaces the single test concentration by a dilution series.)

The target of experiment [2] is Peroxisome proliferator-activated receptor delta (Homo sapiens) (UniProt Q03181). As to the kind of experiment: qHTS assay to identify small molecule agonists of the peroxisome proliferator-activated receptor delta (PPARd) signaling pathway (AID 743212; calls by dose curve). Summed up: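 Read-out: beta-lactamase FRET fluorescence after 2 h room-temperature incubation with LiveBLAzer B/G substrate. Cells were HEK293H carrying a UAS-bla reporter for PPARd, treated at 37 C with DMSO-dissolved compounds.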

Experiment [3] in a line: qHTS assay to identify small molecule antagonists of the peroxisome proliferator-activated receptor delta (PPARd) signaling pathway - cell viability counter screen (AID 743213). Note: nearly all actives have a fitted effect of over 50% in size. Note: potency is the fitted concentration of half-maximal effect. Summed up: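 PPARd-bla HEK293H cells (3000/well) got compound plus 300 nM L165041 agonist for 17 h at 37 C. Viability in the same wells came from CellTiter-Glo luminescence after 30 min at room temperature.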

Experiment [4] has as its target Peroxisome proliferator-activated receptor delta (Homo sapiens) (UniProt Q03181). Description: qHTS assay to identify small molecule antagonists of the peroxisome proliferator-activated receptor delta (PPARd) signaling pathway (AID 743215; active = well fitted inhibition curve with a large enough effect in the signal ratio in the repeat runs, not every such curve was filed as active; the % refers to the signal ratio;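 note: cells stimulated with agonist L165041 at 300 nM final during compound exposure; series mostly up to about 62 µM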). Summed up:
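Plated HEK293H PPARd-bla cells rested 5 h at 37 C and 5% CO2. Compound, then agonist L165041 at 300 nM final, was added; 17 h at 37 C followed. Substrate loading, 2 h room temperature, fluorescence measured.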

A short description of experiment [5]: qHTS assay to identify small molecule agonists of the farnesoid-X-receptor (FXR) signaling pathway - cell viability counter screen (AID 743218). Note: nearly all actives have a fitted effect of over 45% in size. Summed up:
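Viability of FXR-bla HEK 293T cells is measured by ATP-based CellTiter-Glo luminescence following 16 h compound treatment at 37 C and a prior 2 h room-temperature beta-lactamase substrate step.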

Experiment [6] has as its target Bile acid receptor (Homo sapiens) (UniProt Q96RI1). As to the kind of experiment: qHTS assay to identify small molecule agonists of the farnesoid-X-receptor (FXR) signaling pathway (AID 743220; active = well fitted activation curve with a large enough effect in the signal ratio in the repeat runs, not every such curve was filed as active; the % refers to the signal ratio). An outline of the steps: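 FXR-UAS-bla HEK 293T cells carrying a UAS-driven beta-lactamase reporter were plated for 5 h at 37C/5% CO2, then exposed to DMSO-dissolved Tox21 10K compounds for 16 h at 37C. A LiveBLAzer B/G FRET substrate was loaded for 2 h at room temperature before fluorescence reading.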

Experiment [7] can be described thus: qHTS assay to identify small molecule antagonists of the farnesoid-X-receptor (FXR) signaling pathway - cell viability counter screen (AID 743221; active = well fitted cell-killing curve with a large enough effect in the repeat runs, not every such curve was filed as active; note: nearly all actives have a fitted effect of over 50% in size). An outline of the steps:
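Cytotoxicity is taken from ATP luminescence (CellTiter-Glo, 30 min, room temperature) in FXR-bla HEK 293T cells previously incubated 16 h at 37 C with compound and chenodeoxycholic acid at 50 uM final.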

For experiment [8], the target named is Vitamin D3 receptor (Homo sapiens) (UniProt P11473). As to the kind of experiment: qHTS assay to identify small molecule agonists of the vitamin D receptor (VDR) signaling pathway (AID 743222; calls by dose curve). An outline of the steps:
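Fluorescence from cleaved LiveBLAzer B/G FRET substrate served as readout. VDR-bla cells had been treated 16 h at 37C with test compounds in DMSO, following a 4 h settling period, and substrate was loaded for 2 h at RT.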

Experiment [9] shares this target. Description: qHTS assay to identify small molecule antagonists of the vitamin D receptor (VDR) signaling pathway (AID 743223; active = well fitted inhibition curve with a large enough effect in the signal ratio in the repeat runs, not every such curve was filed as active; the % refers to the signal ratio). An outline of the steps:
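Quantitative HTS in VDR-bla reporter cells stimulated with 1alpha,25-dihydroxyvitamin D3, 3 nM final. Compound exposure 16 h, 37C, 5% CO2. Read-out: beta-lactamase FRET substrate fluorescence, 2 h RT.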

Experiment [10] is described as follows: qHTS assay to identify small molecule agonists of the vitamin D receptor (VDR) signaling pathway - cell viability counter screen (AID 743224). Note: series mostly up to about 63 µM; nearly all actives have a fitted effect of over 50% in size. Summed up:
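Compounds were pin-transferred onto VDR-bla cells plated 4 h earlier; following 16 h incubation at 37C, cell viability was quantified by CellTiter-Glo luminescence after 30 min at room temperature.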

Experiment [11] can be described thus: qHTS assay to identify small molecule agonists of the NFkB signaling pathway - cell viability counter screen (AID 1159515; calls by dose curve; note: series mostly up to about 61 µM; nearly all actives have a fitted effect of over 55% in size). An outline of the steps:
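Parallel cytotoxicity counter screen in ME-180 cells carrying an NFkB-response-element beta-lactamase reporter, 2,000 cells/well. Compound exposure lasted 5 hr at 37 C, 5% CO2. Cell viability was quantified by CellTiter-Glo luminescence.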

Experiment [12] in a line: qHTS assay to identify small molecule agonists of the endoplasmic reticulum stress response signaling pathway (AID 1159516; active = well fitted activation curve with a large enough effect in the signal ratio in the repeat runs, not every such curve was filed as active; the % refers to the signal ratio). Summed up: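 Using a HeLa line with an ESRE-driven beta-lactamase gene, agonist activity was measured by FRET substrate fluorescence (460 and 530 nm emission) after cells were treated with compounds for 5 hr at 37 C and 5% CO2.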
A short description of experiment [13]: qHTS assay to identify small molecule agonists of the endoplasmic reticulum stress response signaling pathway - cell viability counter screen (AID 1159517; calls by dose curve;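 note: HeLa cells carrying an ER stress response element beta-lactamase reporter; series mostly up to about 61 µM; nearly all actives have a fitted effect of over 50% in size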). Summed up:
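Steps: seed 1,500 ESRE-bla HeLa cells per well; incubate overnight at 37 C, 5% CO2; add compounds in DMSO for 5 hr; run FRET substrate 2 hr RT; add CellTiter-Glo, wait 30 min, read luminescence.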

A short description of experiment [14]: qHTS assay to identify small molecule antagonists of the retinoid-related orphan receptor gamma (ROR-gamma) signaling pathway - cell viability counter screen (AID 1159520). Note: nearly all actives have a fitted effect of over 50% in size. An outline of the steps:
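Tet-on ROR gamma CHO cells were given compounds for 2 hr, then doxycycline hyclate at 1 uM final, and incubated 16 hr at 37 C. Viability was measured as ATP content by CellTiter-Glo luminescence.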

The target in experiment [15] is Nuclear receptor ROR-gamma (Homo sapiens) (UniProt P51449). Description: qHTS assay to identify small molecule antagonists of the retinoid-related orphan receptor gamma (ROR-gamma) signaling pathway (AID 1159521; note: nearly all actives have a fitted effect of over 50% in size; note: potency is the fitted concentration of half-maximal effect). An outline of the steps: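 Inducible-expression reporter assay: doxycycline (1 uM final) switched on RORγ in CHO cells bearing a ROR response element-luciferase construct, with test compounds present from 2 h beforehand. Decreased luminescence after 16 h defined antagonist activity.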

Experiment [16] is described as follows: qHTS assay to identify small molecule agonists of the AP-1 signaling pathway - cell viability counter screen (AID 1159525; calls by dose curve; note: nearly all actives have a fitted effect of over 55% in size). Summed up: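 Same-well cytotoxicity counter screen of the Tox21 10K library in ME-180 cells. The readout is ATP-dependent luminescence after 5 h compound treatment. Data are normalised to DMSO and tetra n-octyl ammonium bromide controls.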

Experiment [17] is described as follows: qHTS assay to identify small molecule agonists of the AP-1 signaling pathway (AID 1159526; calls by dose curve).
For experiment [18], the target named is Retinoic acid receptor RXR-alpha (Homo sapiens) (UniProt P19793). Description: qHTS assay to identify small molecule agonists of the RXR signaling pathway (AID 1159527; calls by dose curve; note: nearly all actives have a fitted effect of over 35% in size). Summed up: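 Compounds in DMSO were added to RXR-alpha-UAS-bla HEK 293T cells kept in 2% charcoal-stripped serum, and incubated 16 hr at 37 C with 5% CO2. Reporter signal came from a 2 hr B/G FRET substrate step.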

Experiment [19] in a line: qHTS assay to identify small molecule antagonists of the vitamin D receptor (VDR) signaling pathway - cell viability counter screen (AID 743225). Note: nearly all actives have a fitted effect of over 50% in size. Summed up: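 Same-well multiplex: following 16 h treatment of HEK 293T cells carrying a UAS-driven beta-lactamase reporter with compound and agonist (3 nM final), and a 2 h FRET substrate step, CellTiter-Glo was added and luminescence read after 30 min.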

The target of experiment [20] is Bile acid receptor (Homo sapiens) (UniProt Q96RI1). Description: qHTS assay to identify small molecule antagonists of the farnesoid-X-receptor (FXR) signaling pathway (AID 743217; active = well fitted inhibition curve with a large enough effect in the signal ratio in the repeat runs, not every such curve was filed as active; the % refers to the signal ratio). An outline of the steps:
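Screen of the Tox21 10K library in quantitative HTS format using FXR-UAS-bla HEK 293T reporter cells. Agonist chenodeoxycholic acid, 50 uM final, added with compounds; 16 h incubation at 37 °C; beta-lactamase FRET fluorescence measured.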

The values that follow come from PubChem BioAssay (Tox21).

Records with an inconclusive call do not appear. Activity calls are given as the source filed them. Unless noted, calls come from the whole dose curve; as a rule, active = well fitted curve in the direction sought with a large enough effect in the repeat runs; inconclusive = weak or mixed curves; inactive = no such curve, though single readings can be large; an effect the other way counts as inactive or inconclusive.

Sequence of Peroxisome proliferator-activated receptor delta (Homo sapiens) (Q03181 whole entry, looked up): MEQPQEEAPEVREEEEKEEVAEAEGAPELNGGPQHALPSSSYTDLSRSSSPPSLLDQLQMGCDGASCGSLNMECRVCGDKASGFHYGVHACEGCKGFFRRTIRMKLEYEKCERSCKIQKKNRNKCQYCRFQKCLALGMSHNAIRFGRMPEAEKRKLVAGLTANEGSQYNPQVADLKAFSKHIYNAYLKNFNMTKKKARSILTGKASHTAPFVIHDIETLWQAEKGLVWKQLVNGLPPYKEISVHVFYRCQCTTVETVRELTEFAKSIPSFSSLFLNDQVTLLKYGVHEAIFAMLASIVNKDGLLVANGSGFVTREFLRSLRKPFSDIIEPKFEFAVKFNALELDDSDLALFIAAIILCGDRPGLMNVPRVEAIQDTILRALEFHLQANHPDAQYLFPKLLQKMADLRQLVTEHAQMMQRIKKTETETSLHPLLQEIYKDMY
Sequence of Vitamin D3 receptor (Homo sapiens) (P11473 whole entry, looked up): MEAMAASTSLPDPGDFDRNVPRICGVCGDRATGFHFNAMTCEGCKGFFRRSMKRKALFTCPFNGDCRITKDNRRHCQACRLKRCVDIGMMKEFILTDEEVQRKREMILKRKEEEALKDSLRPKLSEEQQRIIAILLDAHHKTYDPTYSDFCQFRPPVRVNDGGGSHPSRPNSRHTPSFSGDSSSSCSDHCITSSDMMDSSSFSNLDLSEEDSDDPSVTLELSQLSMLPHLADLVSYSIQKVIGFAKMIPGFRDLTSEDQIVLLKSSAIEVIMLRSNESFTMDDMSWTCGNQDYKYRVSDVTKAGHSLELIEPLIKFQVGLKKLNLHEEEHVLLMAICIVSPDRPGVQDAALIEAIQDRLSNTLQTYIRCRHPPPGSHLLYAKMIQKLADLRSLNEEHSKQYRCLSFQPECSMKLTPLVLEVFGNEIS
Sequence of Bile acid receptor (Homo sapiens) (Q96RI1 whole entry, looked up): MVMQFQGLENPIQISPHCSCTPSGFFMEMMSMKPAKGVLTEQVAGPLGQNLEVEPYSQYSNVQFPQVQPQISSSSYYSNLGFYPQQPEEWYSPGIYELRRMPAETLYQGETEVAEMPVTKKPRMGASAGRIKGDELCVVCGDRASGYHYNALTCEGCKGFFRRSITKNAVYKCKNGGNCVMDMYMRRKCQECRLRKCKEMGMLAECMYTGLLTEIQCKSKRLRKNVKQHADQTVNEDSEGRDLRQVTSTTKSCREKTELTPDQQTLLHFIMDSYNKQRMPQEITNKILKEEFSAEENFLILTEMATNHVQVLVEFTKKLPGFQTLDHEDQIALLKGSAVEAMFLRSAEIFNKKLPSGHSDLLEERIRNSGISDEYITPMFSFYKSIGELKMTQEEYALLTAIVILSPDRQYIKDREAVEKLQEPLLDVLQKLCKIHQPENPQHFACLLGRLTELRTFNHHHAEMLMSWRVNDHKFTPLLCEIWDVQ
Sequence of Retinoic acid receptor RXR-alpha (Homo sapiens) (P19793 whole entry, looked up): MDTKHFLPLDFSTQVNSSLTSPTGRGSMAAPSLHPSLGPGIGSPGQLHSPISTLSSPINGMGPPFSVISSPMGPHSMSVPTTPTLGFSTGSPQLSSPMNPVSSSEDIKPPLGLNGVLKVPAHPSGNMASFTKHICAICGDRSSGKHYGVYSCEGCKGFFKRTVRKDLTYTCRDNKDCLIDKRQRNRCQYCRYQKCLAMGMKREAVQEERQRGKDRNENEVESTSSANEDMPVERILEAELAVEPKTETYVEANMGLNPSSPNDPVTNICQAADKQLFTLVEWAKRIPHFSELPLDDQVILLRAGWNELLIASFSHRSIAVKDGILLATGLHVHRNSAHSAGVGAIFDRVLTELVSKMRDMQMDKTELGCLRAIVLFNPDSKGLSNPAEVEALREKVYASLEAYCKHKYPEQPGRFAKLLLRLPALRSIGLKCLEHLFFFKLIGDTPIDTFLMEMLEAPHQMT

For `CC(C)(C)c1cc(CCC(=O)OCC(COC(=O)CCc2cc(C(C)(C)C)c(O)c(C(C)(C)C)c2)(COC(=O)CCc2cc(C(C)(C)C)c(O)c(C(C)(C)C)c2)COC(=O)CCc2cc(C(C)(C)C)c(O)c(C(C)(C)C)c2)cc(C(C)(C)C)c1O`, the Potency entry in experiment [1], in experiment [3], in experiment [5], in experiment [7], in [9] and in experiment [10] was “inactive” throughout. Further, the Potency entry in experiment [11], in experiment [12], in experiment [14], in [15], in experiment [16] and in [17] was “inactive” throughout. In addition, the compound was classed as inactive in experiment [2], in experiment [4], in experiment [6], in experiment [8] and in [13].

As to `COCCCCCCCCOCCC[Si](C)(O[Si](C)(C)C)O[Si](C)(C)C`, the call in experiment [2], in experiment [8] and in [13] was inactive. Also, the Potency in experiment [3] was 15.5 µM (active); in experiment [15] it was 17.2 µM (active). For the same compound, the Potency result in [7], in [9], in experiment [11], in experiment [12], in experiment [14] and in experiment [16] was “inactive” each time. For the same compound, the Potency result in experiment [17] and in experiment [18] was “inactive” in each case.

Consider `CCN(CC)CCc1nc(-c2ccccc2)no1`, for which the Potency result in experiment [1], in [3], in experiment [7], in experiment [10], in [19] and in [11] was “inactive” each time. Also, the Potency entry in experiment [12], in experiment [14], in experiment [15], in [16] and in experiment [17] was “inactive” in each case. In addition, the outcome in experiment [2], in experiment [4] and in experiment [13] was inactive.

As to `CCOc1nc2cccc(C(=O)O)c2n1Cc1ccc(-c2ccccc2-c2nn[nH]n2)cc1`, the Potency entry in [1], in experiment [3], in experiment [7], in experiment [10], in [11] and in [12] was “inactive” each time. Moreover, the Potency entry in experiment [14], in experiment [15], in experiment [16] and in experiment [17] was “inactive” in each case. Besides, the result in experiment [2], in [4] and in [13] was inactive.

As to `CCOC(=O)C1=C(C)NC(C)=C(C(=O)OC)C1c1cccc([N+](=O)[O-])c1` (stereo unspecified), the Potency result in [1], in experiment [3], in experiment [5], in experiment [7], in experiment [9] and in [10] was “inactive” throughout. Also, the Potency entry in [19], in [11], in experiment [12], in [14], in [15] and in experiment [16] was “inactive” each time. The Potency entry in experiment [17] was “inactive”. Besides, the compound was classed as inactive in [2], in experiment [4], in experiment [8] and in [13].

In the case of `CN(C)CC[C@@H](c1ccc(Br)cc1)c1ccccn1`, the compound was classed as inactive in [2], in experiment [6] and in experiment [13]. Besides, the Potency result in experiment [3], in experiment [10], in experiment [19], in [11], in experiment [12] and in experiment [14] was “inactive” each time. The Potency entry in experiment [15], in experiment [16], in experiment [17] and in experiment [18] was “inactive” throughout.

For the compound `Nc1nc(N)c(-c2ccccc2)s1`, the Potency entry in experiment [1], in experiment [3], in experiment [5], in [7], in experiment [10] and in [19] was “inactive” in each case. In addition, the Potency result in experiment [11], in experiment [12], in experiment [14], in experiment [15], in [16] and in [17] was “inactive” throughout. Moreover, the call in experiment [2], in [20], in experiment [6] and in [13] was inactive.

`N#CCCNCCC#N`: the Potency entry in [1], in experiment [3], in [5], in [7], in experiment [10] and in experiment [19] was “inactive” each time. In addition, the Potency entry in experiment [11], in experiment [12], in experiment [14], in [15], in experiment [16] and in [17] was “inactive” in each case. Besides, the result in [2], in experiment [4], in [8] and in experiment [13] was inactive.

Consider `COc1ccc2[nH]c(S(=O)Cc3ncc(C)c(OC)c3C)nc2n1` (stereo unspecified), for which the Potency entry in experiment [1], in experiment [3], in [5], in experiment [7], in experiment [9] and in experiment [10] was “inactive” throughout. Besides, the Potency entry in experiment [19], in experiment [11], in experiment [12], in experiment [14], in [15] and in experiment [16] was “inactive” each time. In experiment [17], the Potency result is “inactive”. Also, the result in experiment [2], in experiment [4], in experiment [8] and in experiment [13] was inactive.
